aGal spleen mod: inhibitors or activators of human alpha-galactosidase in spleen homogenate. 0.008% of 240,000 active. human spleen homogenate, 4MU-alpha-Gal fluorescence, 40 min. P06280. Potency, µM (titrated, usually from 80 µM), without a hit: at the highest dose activity change, negative = inhibition, hits mostly inhibitors;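 also: potency is read from the fitted curve at half-maximal effect; 0% = enzyme with vehicle and -100% = no enzyme basal signal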
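Fluorogenic readout (Ex 365/Em 440 nm) of 4-methylumbelliferone released from 1 mM 4-MU-alpha-galactoside by spleen homogenate, 40 min at 37C, pH 5.0. Data normalized to no-enzyme and enzyme controls; Hill-equation AC50 from compound titrations.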
PNC assembly inh: perinucleolar compartment assembly inhibition. PC3M PTB-GFP, PNC prevalence imaging, 16 h; stronger effect = lower value. 3.1% of 140,000 active. activity change (PNC), negative = inhibition, % at 10 µM;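 active = readout at or below -70, meaning at least 70% loss of cells showing the perinucleolar compartment, a nuclear body marking cancer cells; inconclusive = readout between -30 and a set limit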;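 also: plate controls were DMSO wells for no effect and camptothecin positive control wells for full effect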
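Compounds are pinned in duplicate onto adhered PC3M cells stably expressing GFP-tagged PTB and incubated 16 h at 37 C. Cells are then fixed, nuclei stained with Hoechst, and PNC-positive cells counted.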
HPGD inh: blocks human HPGD enzyme activity; P15428; purified HPGD, NADH fluorescence kinetic, PGE2 substrate; Potency, µM, without a hit: at the highest dose activity change, negative = inhibition, actives largely listed as inhibitors; 4.3% of 150,000 active; AID 894; active = well fitted inhibition curve with a large enough effect, not every such curve was filed as active; inconclusive = small, poorly fitted or top-dose-only effect, or another doubt; inactive = no such curve, though single readings can be large or run the other way; also: potency is read from the fitted curve at half-maximal effect
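20 nM HPGD preincubated 15 min at room temperature with compound in 50 mM Tris-HCl pH 8, 0.01% Tween 20. Started with 1 mM NAD+ and 30 uM prostaglandin E2; NADH fluorescence (360/450 nm) read 5 times over 30-s intervals, last minus first.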
ALDH1A1 inh: ALDH1A1 (human) enzyme inhibition; Purified ALDH1A1, NADH fluorescence, propionaldehyde substrate; Potency, µM (doses to about 75.3 µM), inactives show top-dose activity, negative = inhibition, most hits filed as inhibitors; P00352; 7.3% of 220,000 active; active = well fitted inhibition curve with a large enough effect, not every such curve was filed as active; inconclusive = small, poorly fitted or top-dose-only effect, or another doubt; inactive = no such curve, though single readings can be large or run the other way;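 also: potency is read from the fitted curve at half-maximal effect; plate controls were no enzyme wells and a reference inhibitor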
GLA inh pH 4.5: inhibitors of human alpha-galactosidase A at pH 4.5 | purified enzyme, 4-MU-alpha-Gal fluorescence, pH 4.5 | activity change, negative = inhibition, % at 105 µM | 230,000 tested, under 10 active | AID 1467;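 also: 0% = full activity with enzyme and -100% = basal without enzyme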
Target sequence (P06280 whole entry, looked up): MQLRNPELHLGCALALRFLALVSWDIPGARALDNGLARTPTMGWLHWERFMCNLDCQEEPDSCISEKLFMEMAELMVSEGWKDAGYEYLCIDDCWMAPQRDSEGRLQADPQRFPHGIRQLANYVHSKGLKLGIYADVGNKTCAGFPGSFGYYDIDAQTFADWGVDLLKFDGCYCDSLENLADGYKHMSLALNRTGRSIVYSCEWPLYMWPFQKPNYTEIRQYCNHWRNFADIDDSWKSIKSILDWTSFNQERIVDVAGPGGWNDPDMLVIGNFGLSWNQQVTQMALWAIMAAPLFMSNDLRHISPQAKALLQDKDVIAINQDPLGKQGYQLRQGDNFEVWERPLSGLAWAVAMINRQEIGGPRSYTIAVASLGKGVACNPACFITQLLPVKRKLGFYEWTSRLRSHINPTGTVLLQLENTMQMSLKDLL
12-hLO inh: blocks human 12-lipoxygenase activity | P18054 | Potency, µM (series often up to 57.1 µM), inactives show top-dose activity change, negative = inhibition, usual class: inhibitors | purified 12-hLO, xylenol orange hydroperoxide absorbance | 0.12% of 150,000 active | AID 1452; also: potency is read from the fitted curve at half-maximal effect; nearly all actives have a fitted effect of over 55% in size
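Xylenol orange chromogenic assay: hydroperoxide from 12hLO oxidises Fe(II), giving red-shifted Fe(III)-XO absorbance. Conditions: 150 nM enzyme, 40 uM arachidonic acid, 25 mM Hepes pH 7.0, 0.01% Triton X-100, 30 min, room temperature.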
Starred values were filed as active, the others as inactive; ? = inconclusive; nt = not tested or not shown; [ ] = another dose, or the depositor's remark. Compounds with a hit are over-represented: about 10% of the library has one in this group of screens. Unless noted, calls follow the shape of the dose curve; as a rule, active = well fitted curve in the direction sought with a large enough effect; inconclusive = small, poorly fitted or top-dose-only effect, or another doubt; inactive = no such curve, though single readings can be large; an effect the other way counts as inactive or inconclusive. Unless noted, % is scaled to controls: 0 for no effect and ±100 for the full control effect.

SMILES	aGal spleen mod	PNC assembly inh	HPGD inh	ALDH1A1 inh	GLA inh pH 4.5	12-hLO inh
CC(=O)n1cc([C@H]2C=C(C(=O)NCc3ccccc3)O[C@@H](OCc3ccc(CO)cc3)C2)c2ccccc21	-1%	nt	nt	16µM*	-1	nt
NC(=O)c1c(NC(=O)CSc2nnc(-c3ccco3)n2-c2ccccc2)sc2c1CCC2	1%	-10	28µM*	?	0	-25%
O=C(CN(Cc1ccco1)C(=O)CNS(=O)(=O)c1ccc(Cl)cc1)NC1CCCCC1	7%	-24	-6%	0%	7	4%
CN(Cc1ccccc1)C(=S)NC(=O)c1ccccc1	-3%	nt	nt	3%	-1	nt
S=c1[nH]nc(-c2ccncc2)n1/N=C/c1ccccc1	1%	-28	32µM*	?	5	-5%
CCOC(=O)c1c(NC(=O)COC)sc(C(C)=O)c1C	2%	-6	?	-3%	-8	0%
O=C(CCCN1C(=O)c2cccc3cccc(c23)C1=O)N1CCN(c2ncccn2)CC1	3%	nt	nt	28µM*	9	nt
CC1CCC2(CC1)NC(=O)N(CC(=O)N1CCc3ccccc3C1)C2=O (centres undefined)	10%	nt	nt	1%	2	nt
COC(=O)CN1CC(=O)c2ccccc2S1(=O)=O	0%	nt	nt	nt	nt	nt
Cc1cc(-n2c(C)cc(C(=O)CN3C(=O)NC4(CCCC4)C3=O)c2C)no1	12%	-117*	0%	3%	1	0%
O=C1c2ccccc2C(=O)c2c1ccc(C(=O)N1CCCCC1)c2NCCO	10%	?	?	0%	-1	0%
COc1ccc(C(=O)Nc2cc(-c3nn4c(C)nnc4s3)ccc2C)cc1	8%	-9	?	4%	-10	-1%
O=C(NC1CCCC1)C(c1ccncc1)N(Cc1cccs1)C(=O)c1csnn1 (centres undefined)	-6%	-17	-18%	3.5µM*	-4	-18%
COc1ccc(S(=O)(=O)N2Cc3ccccc3CC2C(=O)Nc2nccs2)cc1OC (centres undefined)	2%	?	4%	4%	2	-3%
O=C(NCc1cccs1)c1ccccc1	-12%	29	25µM*	7%	-3	4%
O=C(Nc1ccc(C(=O)NC2CCCCC2)cc1)c1cncc(Br)c1	-4%	nt	nt	-4%	-5	nt
CCOc1cccc2oc(-c3ccccc3Cl)cc(=O)c12	2%[119 µM]	nt	45µM*	-10%	-19	-13%[0.00818 µM]
Cc1ccsc1/C=N/n1c(-c2ccccc2)n[nH]c1=S	-1%	25	13µM*	?	2	-2%
O=C(c1ccncc1)N1CCC2(CC1)CN(C(c1ccccc1)c1ccccc1)C2	1%	nt	-11%	14%	nt	0%
O=C(CN(Cc1ccc2c(c1)OCO2)C(=O)CNC(=O)c1ccco1)NC1CCCCC1	16%	7	-7%	22µM*	2	-10%
S=C(NCCOCCOCCNC(=S)Nc1ccccc1)Nc1ccccc1	7%	nt	nt	13µM*	-19	nt
CCOC(=O)CCCCC(=O)c1[nH]c(=O)[nH]c1CSc1nc(-c2ccccc2)c(C#N)c(=O)[nH]1	0%	45	20µM*	7.9µM*	-4	-5%
O=C(CCc1ccccc1)n1nc(-c2ccco2)nc1SCc1ccccc1	7%	?	8.9µM*	5%	0	-3%
CCn1c(C)c(CS(=O)(=O)c2ccccc2)[nH]c1=O	-1%	nt	nt	22µM*	7	nt
O=C(c1ccc(S(=O)(=O)Cc2cc(F)ccc2F)c([N+](=O)[O-])c1)N1CCCCC1	-6%	-29	14µM*	8.9µM*	4	3%
Cc1ccc(S(=O)(=O)NNc2ccccc2)c(C)c1	-4%	?	8.9µM*	7.1µM*	11	?
